# In PubChem BioAssay:
# Calls of active or inactive are those of the source.
# Assays:
# [1] = E. coli DRC41 culture turbidity changes, primary screen, E. coli filamentation inducer project, strain DRC41, OD650, 48 h (AID 1152);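 further: E. coli MC1000 strain DRC41 lacking acrAB efflux pump and sulA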; settings: E. coli DRC41 (acrAB sulA), higher = more signal, called active from +8 up or from −8 down
# [2] = small-molecule binders of probe aLefty1, primary screen, biochemical, small-molecule microarray, 635/667 nm fluorescence (AID 1153); settings: higher = more signal;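 further: score merges spot fluorescence with signal-to-noise ratio from the scanned slide images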
# [3] = PSAC antagonists in infected red cells, primary screen, cell-based, P. falciparum Indochina, OD700, 1 h (AID 1154); settings: P. falciparum Indochina infected RBC osmotic lysis, higher = more signal, called active from +8 up or from −8 down
# [4] = PSAC antagonists in infected red cells, primary screen, cell-based, P. falciparum Indochina, OD700, 2 h (AID 1155);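 further: lysis reports solute entry through the parasite surface anion channel PSAC; channel blockers reduce lysis of infected cells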; settings: P. falciparum Indochina infected erythrocytes, osmotic lysis OD700; higher = more signal, called active from +8 up or from −8 down
# [5] = osmotic lysis modulators in infected erythrocytes, primary screen, PSAC antagonist project, cell-based, P. falciparum Indochina, OD700, 3 h (AID 1156); settings: higher = more signal, called active from +8 up or from −8 down
# [6] = PSAC antagonists in infected red cells, primary screen, cell-based, P. falciparum Indochina, OD700, 18 h (AID 1157); settings: P. falciparum Indochina infected erythrocytes, osmotic lysis OD700, 18 h; higher = more signal, called active from +8 up or from −8 down
# [7] = modulators of S6 phosphorylation in cells, primary screen, cell-based, A549, cytoblot, luminescence, serum-stimulated (AID 1158); settings: A549 phospho-S6 cytoblot, 5 h, higher = more signal;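 further: serum-stimulated A549 lung adenocarcinoma cells; signal is phosphorylated S6 detected by cytoblot immunostaining with HRP secondary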
# [8] = biological target: NADPH oxidase 2 (Homo sapiens) (UniProt P04839); assay: NOX2-dependent H2O2 signal modulators, primary screen, NOX inhibitor project, cell-based, HEK293-NOX2, PMA-stimulated, Amplex Red fluorescence (AID 1159); settings: 45 min, higher = more signal, called active from +8 up or from −8 down; further: test concentration not given here
# Chain of NADPH oxidase 2 (Homo sapiens) (P04839 whole entry, looked up): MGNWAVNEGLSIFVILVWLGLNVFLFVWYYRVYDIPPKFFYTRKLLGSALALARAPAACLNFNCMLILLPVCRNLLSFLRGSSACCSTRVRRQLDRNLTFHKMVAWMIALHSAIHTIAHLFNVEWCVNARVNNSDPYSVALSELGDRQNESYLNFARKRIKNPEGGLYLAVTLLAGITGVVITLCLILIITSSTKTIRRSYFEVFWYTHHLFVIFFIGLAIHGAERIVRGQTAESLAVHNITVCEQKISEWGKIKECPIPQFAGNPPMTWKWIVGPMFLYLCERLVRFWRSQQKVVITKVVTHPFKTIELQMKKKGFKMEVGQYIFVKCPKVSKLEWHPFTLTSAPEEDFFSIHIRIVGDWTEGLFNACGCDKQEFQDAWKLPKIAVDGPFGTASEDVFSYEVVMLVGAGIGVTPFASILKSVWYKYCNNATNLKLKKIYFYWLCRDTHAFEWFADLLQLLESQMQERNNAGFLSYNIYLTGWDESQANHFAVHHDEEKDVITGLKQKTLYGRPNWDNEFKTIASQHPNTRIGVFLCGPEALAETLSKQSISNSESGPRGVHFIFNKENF
# [9] = biological target: NADPH oxidase 4 (Homo sapiens) (UniProt Q9NPH5); assay: NOX4-dependent H2O2 signal modulators, primary screen, NOX inhibitor project, cell-based, HEK293-NOX4, tetracycline-induced, Amplex Red fluorescence (AID 1160); settings: 45 min, higher = more signal, called active from +8 up or from −8 down
# Chain of NADPH oxidase 4 (Homo sapiens) (Q9NPH5 whole entry, looked up): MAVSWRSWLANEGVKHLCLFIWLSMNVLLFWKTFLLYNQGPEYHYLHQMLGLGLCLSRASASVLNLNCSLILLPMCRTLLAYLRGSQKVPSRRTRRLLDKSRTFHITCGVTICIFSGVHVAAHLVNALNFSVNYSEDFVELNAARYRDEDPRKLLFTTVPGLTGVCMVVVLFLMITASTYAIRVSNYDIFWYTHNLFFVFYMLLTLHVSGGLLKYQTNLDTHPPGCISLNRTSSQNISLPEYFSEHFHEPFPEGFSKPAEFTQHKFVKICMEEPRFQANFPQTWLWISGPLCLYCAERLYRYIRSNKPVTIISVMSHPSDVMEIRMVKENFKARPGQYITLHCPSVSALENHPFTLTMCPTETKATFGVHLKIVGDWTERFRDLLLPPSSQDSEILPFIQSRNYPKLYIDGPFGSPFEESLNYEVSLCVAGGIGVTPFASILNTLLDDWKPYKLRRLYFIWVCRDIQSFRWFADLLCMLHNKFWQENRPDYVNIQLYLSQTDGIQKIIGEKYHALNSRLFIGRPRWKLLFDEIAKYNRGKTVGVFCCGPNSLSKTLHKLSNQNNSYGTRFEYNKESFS
# [10] = biological target: NADPH oxidase 5 (Homo sapiens) (UniProt Q96PH1); assay: NOX5-dependent H2O2 signal modulators, primary screen, NOX inhibitor project, cell-based, HEK293-NOX5, Amplex Red fluorescence (AID 1161); settings: HEK293-NOX5, ionomycin, 45 min, higher = more signal
# Chain of NADPH oxidase 5 (Homo sapiens) (Q96PH1 whole entry, looked up): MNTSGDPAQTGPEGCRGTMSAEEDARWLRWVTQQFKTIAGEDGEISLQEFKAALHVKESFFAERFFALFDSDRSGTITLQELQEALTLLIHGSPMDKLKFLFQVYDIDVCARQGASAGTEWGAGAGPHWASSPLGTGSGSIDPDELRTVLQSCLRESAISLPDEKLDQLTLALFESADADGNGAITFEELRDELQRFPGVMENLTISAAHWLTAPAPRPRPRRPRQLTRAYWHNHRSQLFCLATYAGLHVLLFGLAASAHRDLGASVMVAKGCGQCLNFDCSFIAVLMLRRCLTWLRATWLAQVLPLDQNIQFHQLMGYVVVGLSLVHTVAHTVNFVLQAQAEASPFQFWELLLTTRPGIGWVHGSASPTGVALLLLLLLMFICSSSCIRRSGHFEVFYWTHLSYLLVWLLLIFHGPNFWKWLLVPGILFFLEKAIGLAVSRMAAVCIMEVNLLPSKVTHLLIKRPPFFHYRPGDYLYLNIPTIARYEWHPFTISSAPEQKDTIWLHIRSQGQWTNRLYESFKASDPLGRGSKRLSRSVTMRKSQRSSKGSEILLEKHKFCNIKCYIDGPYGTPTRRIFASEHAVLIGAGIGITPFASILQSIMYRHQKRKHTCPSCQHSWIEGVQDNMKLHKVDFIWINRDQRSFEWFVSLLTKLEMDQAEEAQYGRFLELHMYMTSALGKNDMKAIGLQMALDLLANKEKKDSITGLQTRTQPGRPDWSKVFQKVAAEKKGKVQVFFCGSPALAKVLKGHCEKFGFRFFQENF
SMILES,z-score [1],composite z-score [2],z-score [3],z-score [4],z-score [5],z-score [6],z-score [7],z-score [8],z-score [9],z-score [10]
COCCOC(=O)N1C(=O)[C@@]2(c3cc(C#Cc4ccc(OC)cc4)ccc31)[C@H](c1ccc(O)cc1)N1[C@H](c3ccccc3)[C@H](c3ccccc3)OC(=O)[C@H]1[C@@H]2C(=O)N1CCCCCCC1,-0.329 (inactive),2.12,0.0963 (inactive),0.0379 (inactive),-1.3 (inactive),-0.0483 (inactive),-0.307,0.877 (inactive),0.482 (inactive),0.391
C[C@@H]1NC(=O)[C@@]23C(=O)N[C@@H](Cc4ccccc4)C2[C@H](C)[C@@]2(C)O[C@H]2C3/C=C/C/C=C\CNC(=O)[C@@H]2CCCN2C1=O (stereo not given in full),-0.906 (inactive),-0.147,0.518 (inactive),-0.0429 (inactive),-1.12 (inactive),-0.161 (inactive),0.0613,-0.0487 (inactive),0.581 (inactive),-2.64
[N-]=[N+]=Nc1ccccc1C[C@]1(C(N)=O)N=C(c2ccc(OCCCO)cc2)O[C@H]1c1ccccc1N=[N+]=[N-],-0.254 (inactive),0.237,28.5 (active),23.5 (active),1.87 (inactive),1.16 (inactive),1.14,-4.36 (inactive),-2.16 (inactive),-2.52
CC(C)C(=C=CC[C@H](O)c1ccc(OCCO)cc1)C[C@H](O)c1ccccn1,0.839 (inactive),-0.191,11.3 (active),2.04 (inactive),1.11 (inactive),0.945 (inactive),0.439,1.66 (inactive),0.926 (inactive),-1.03
O=C(NCC(F)(F)F)[C@@H]1c2ccccc2C(=O)N(Cc2cc(F)cc(C(F)(F)F)c2)[C@H]1c1ccc(CO)cc1,0.319 (inactive),0.0494,1.71 (inactive),-0.0966 (inactive),1.24 (inactive),0.449 (inactive),0.286,0.898 (inactive),-1.68 (inactive),-1.17
C=C(C)c1cc2c(c(CCCCCC)n1)[Si](C(C)C)(C(C)C)OC2,-0.959 (inactive),-0.245,1.18 (inactive),0.7 (inactive),-0.0223 (inactive),0.778 (inactive),0.202,-1.98 (inactive),-0.933 (inactive),-2.92
CC(CO)N1C(=O)[C@@H]2[C@H]3C(=O)OCC=C[C@H]3OC23C=CCN(CCN2CCOCC2)C(=O)[C@@H]13 (stereo not given in full),-1.06 (inactive),-0.482,0.158 (inactive),-0.358 (inactive),-0.0103 (inactive),-0.255 (inactive),-0.471,0.381 (inactive),0.194 (inactive),1.2
O=C(N1CCCCC1)[C@@]1(CCS(=O)(=O)c2ccccc2)COC(c2ccc(OCCCO)cc2)=N1,0.641 (inactive),0.457,27.3 (active),21.1 (active),2.47 (inactive),2.93 (inactive),-0.436,-1.53 (inactive),0.675 (inactive),0.885
CC(=O)c1ccc(C(O)C2C=CC3C(=O)N(c4ccccc4)C(=O)C3N2Nc2ccc(C#N)cc2)cc1 (stereo not given),-1.54 (inactive),0.192,18 (active),2.58 (inactive),1.27 (inactive),1.44 (inactive),-1.15,-2.48 (inactive),-5.89 (inactive),-4.43
[N-]=[N+]=Nc1ccccc1[C@@H]1OC(c2ccc(OCCCO)cc2)=N[C@]1(Cc1ccccc1)C(=O)NCC(O)CO (stereo not given in full),0.792 (inactive),0.665,31 (active),28 (active),2.32 (inactive),6.87 (inactive),-0.0152,-1.36 (inactive),1.07 (inactive),-0.606
CO[C@H]1O[C@H](CO)[C@@H](OC(=O)Nc2ccc3c(c2)OCO3)[C@H](OC(=O)c2cc3ccccc3[nH]2)[C@H]1OC(=O)c1cc2ccccc2[nH]1,0.599 (inactive),-0.0162,1.48 (inactive),-0.354 (inactive),-0.739 (inactive),-0.536 (inactive),1.26,-3.78 (inactive),-1.95 (inactive),-3.47
C=C(COC)/C(=C/C[C@H](OC(C)=O)c1ccc(OCCO)cc1)c1cc(C(=O)OC)ccc1OC,1.28 (inactive),0.188,24.8 (active),7.54 (inactive),2.08 (inactive),1.14 (inactive),0.497,1.6 (inactive),1.03 (inactive),-1.34
CCOC(=O)C[C@H]1[C@H](OC(=O)c2cc3ccccc3oc2=O)[C@@H](NC(=O)Cc2ccc(OC)cc2)c2cc(OCCCO)ccc2N1C(=O)c1ccc2ccccc2n1,0.96 (inactive),-0.0046,9.52 (active),0.85 (inactive),0.785 (inactive),0.305 (inactive),0.336,1.71 (inactive),1.34 (inactive),1.53
COC(=O)c1cn(C[C@@H](Cc2ccccc2)NC(=O)N[C@H](CO)CCc2oc(C(C)=O)c(C(=O)OC)c2C(=O)OC)nn1,0.555 (inactive),0.238,14.3 (active),2.29 (inactive),1.08 (inactive),0.872 (inactive),0.419,0.744 (inactive),1.01 (inactive),1.84
[N-]=[N+]=Nc1ccccc1[C@H]1OC(c2ccc(OCCCO)cc2)=N[C@@]1(CCS(=O)(=O)c1ccccc1)C(=O)NCCN1CCOCC1,-0.0631 (inactive),0.458,28.9 (active),25.6 (active),0.931 (inactive),1.8 (inactive),0.468,-2.18 (inactive),-0.233 (inactive),-1.47
CC(C)(C)OC(=O)CC[C@]1(C(=O)NCc2ccccc2)N=C(c2ccc(OCCCO)cc2)O[C@H]1c1ccccc1CN=[N+]=[N-],0.829 (inactive),0.146,25.3 (active),12.3 (active),3.22 (inactive),1.65 (inactive),0.224,-0.174 (inactive),-0.533 (inactive),-1.47
COc1ccc([Si](C)(C)[C@@H]2[C@@H](CC(=O)N(CCO)Cc3ccccc3)O[C@]3(C(=O)N(Cc4cccc(N5CCOC5=O)c4)c4ccccc43)[C@H]2C)cc1,-0.179 (inactive),0.677,5.73 (inactive),1.14 (inactive),-0.0706 (inactive),0.843 (inactive),0.475,1.08 (inactive),1.35 (inactive),1.75
COCCCNC(=O)[C@@]1(Sc2ccc(C)cc2)CC(=O)N(C2CCCCC2)[C@@H]1c1ccc(CO)cc1,-0.204 (inactive),0.0209,0.309 (inactive),0.17 (inactive),0.0051 (inactive),0.326 (inactive),0.0394,0.175 (inactive),-0.512 (inactive),-1.3
[N-]=[N+]=Nc1ccccc1C[C@]1(C(=O)N2CCOCC2)N=C(c2ccc(OCCCO)cc2)O[C@H]1c1ccccc1,1.61 (inactive),-0.007,20.5 (active),4.95 (inactive),2.84 (inactive),1.43 (inactive),0.251,0.265 (inactive),0.719 (inactive),-1.47
COCCOC(=O)N1C(=O)[C@@]2(c3cc(C#CC4=CCCCC4)ccc31)[C@H](c1ccc(OCCO)cc1)N1[C@H](c3ccccc3)[C@H](c3ccccc3)OC(=O)[C@H]1[C@@H]2C(=O)N1CCN(c2ncccn2)CC1,0.887 (inactive),0.121,3.35 (inactive),1.73 (inactive),-0.146 (inactive),0.799 (inactive),0.829,0.825 (inactive),-0.623 (inactive),1.03
C=CCC(OC(C)=O)[C@@H]1[C@@H](N(Cc2ccc(-c3cccc(C(F)(F)F)c3)o2)C(=O)c2ccc(-c3ccccc3)cc2)c2cc(OCCCO)ccc2N1C(=O)c1ccc2ccccc2n1 (stereo not given in full),-0.662 (inactive),-0.0501,0.394 (inactive),-0.262 (inactive),0.0785 (inactive),0.188 (inactive),1.02,-1.73 (inactive),-1.3 (inactive),-0.764
O=C1O[C@@H](c2ccccc2)[C@@H](c2ccccc2)N2[C@@H](c3ccc(O)cc3)[C@]3(C(=O)Nc4ccc(C#CC5(O)CCCCCC5)cc43)[C@@H](C(=O)NC[C@H](O)c3ccccc3)[C@H]12,-0.557 (inactive),0.315,0.996 (inactive),0.707 (inactive),1.08 (inactive),0.973 (inactive),0.173,1.14 (inactive),0.441 (inactive),0.0466
C=CCC(OC(C)=O)[C@@H]1[C@@H](N(Cc2cc3ccccc3o2)C(=O)Cc2ccc(F)cc2)c2cc(OCCCO)ccc2N1C(=O)c1ccc2ccccc2c1 (stereo not given in full),-0.959 (inactive),0.106,1.18 (inactive),0.305 (inactive),-0.97 (inactive),0.112 (inactive),-0.448,0.512 (inactive),0.957 (inactive),2.34
[N-]=[N+]=NCc1ccccc1C[C@@]1(C(=O)N2CCOCC2)N=C(c2ccc(OCCCO)cc2)O[C@@H]1c1ccccc1,0.083 (inactive),0.276,27 (active),17.1 (active),2.37 (inactive),0.889 (inactive),2.41,-4.45 (inactive),-1.12 (inactive),-2.14
CCCCC=C[C@@H](NC(=O)c1ccc(-c2ccccc2)cc1)c1ccccc1,-1.63 (inactive),0.258,2.54 (inactive),0.631 (inactive),-0.309 (inactive),0.862 (inactive),0.0893,-0.473 (inactive),-1.12 (inactive),1.46
